Assay [1] can be described thus: qHTS assay to identify small molecule agonists of the hypoxia (HIF-1) signaling pathway - cell viability counter screen (AID 1224844; calls by dose curve; note: nearly all actives have a fitted effect of over 50% in size; note: potency is the fitted concentration of half-maximal effect). The procedure, abridged:
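HRE-bla ME-180 cells in medium with 0.5% dialyzed FBS were preincubated 5 hrs at 37C, exposed to compounds for 17 hrs, then viability was read as CellTiter-Glo luminescence after 30 min at room temperature, in the reporter wells.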

Assay [2] can be described thus: qHTS assay to identify small molecule agonists of H2AX (AID 1224845; active = well fitted activation curve with a large enough effect in the signal ratio in the repeat runs, not every such curve was filed as active; the % refers to the signal ratio). An outline of the steps: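 Wild-type CHO-K1 cells plated overnight, then exposed 3 hr at 37C to compounds at 15 concentrations (0.76% DMSO). Lysed, then HTRF anti-pH2AX(S139)-cryptate/anti-H2AX-d2 detection after 24 hr at room temperature; emissions 665 and 620 nm.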
Assay [3] is described as follows: qHTS assay to identify small molecule agonists of the hypoxia (HIF-1) signaling pathway (AID 1224846; active = well fitted activation curve with a large enough effect in the signal ratio in the repeat runs, not every such curve was filed as active; the % refers to the signal ratio). An outline of the steps:
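HRE-bla ME-180 cells (beta-lactamase reporter under hypoxia response element) were plated at 2,000 cells/well in medium with 0.5% dialyzed FBS, rested 5 hrs, then given compounds in DMSO for 17 hrs at 37C, 5% CO2. Reporter induction was read with CCF4-AM FRET substrate.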

The nature of assay [4]: qHTS assay to identify small molecule agonists of H2AX - cell viability counter screen (AID 1224847; calls by dose curve; note: top concentration of the series differs between compounds; nearly all actives have a fitted effect of over 30% in size). The procedure, abridged:
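After overnight plating of 1000 CHO-K1 cells per well, a 15-concentration compound series was applied for 3 hr at 37C. Luminescence from CellTiter-Glo, read following 30 min at room temperature, reflected cell viability.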

Assay [5] is described as follows: qHTS RealTime-Glo MT Cell Viability Assay in HepG2 cells - 24 hour (AID 1224867). Note: nearly all actives have a fitted effect of over 50% in size. The procedure, abridged:
(§1)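 HepG2 suspension premixed with RealTime-Glo reagents is plated at 600 cells per well and left 5 h at 37 C/5% CO2. Compounds in DMSO then go in, and bioluminescence reflecting viable cell number is recorded over 40 h.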

Assay [6] in a line: qHTS RealTime-Glo MT Cell Viability Assay in HEK293 cells - 32 hour (AID 1224868). Note: top concentration of the series differs between compounds; nearly all actives have a fitted effect of over 50% in size. The procedure, abridged:
(§2)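 Reads taken at 0, 8, 16, 24, 32 and 40 h from the same wells. HEK293 cells (600/well) carried RealTime-Glo reagents from seeding, with compound added after a 5 h settle at 37 C.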

Assay [7] is described as follows: A CellTox Green Cytotoxicity Assay to monitor cytotoxicity in HEK293 cells - 0 hour (AID 1224869). Note: nearly all actives have a fitted effect of over 50% in size. An outline of the steps:
(§3)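 HEK293 cells premixed with CellTox Green dye were seeded at 600 cells/well and left 5 h at 37 C/5% CO2 before pin transfer of 23 nL compound in DMSO. Fluorescence from dye bound to dead-cell DNA was read during 40 h treatment.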

Assay [8] is described as follows: A CellTox Green Cytotoxicity Assay to monitor cytotoxicity in HEK293 cells - 40 hour (AID 1224871). Note: nearly all actives have a fitted effect of over 45% in size. Note: potency is the fitted concentration of half-maximal effect. The procedure, abridged: as §3
A short description of assay [9]: qHTS RealTime-Glo MT Cell Viability Assay in HEK293 cells - 16 hour (AID 1224872). Note: nearly all actives have a fitted effect of over 50% in size. Note: potency is the fitted concentration of half-maximal effect. The procedure, abridged: as §2
A short description of assay [10]: qHTS RealTime-Glo MT Cell Viability Assay in HepG2 cells - 8 hour (AID 1224873). Note: nearly all actives have a fitted effect of over 55% in size. Note: potency is the fitted concentration of half-maximal effect. An outline of the steps: (§4)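 HepG2 cells mixed with RealTime-Glo MT reagents (NanoLuc plus cell-permeant prosubstrate) were seeded at 600 cells/well, incubated 5 h at 37 C/5% CO2, then pinned with compounds in DMSO; nonlytic luminescence tracked viability during 40 h treatment.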
The nature of assay [11]: qHTS RealTime-Glo MT Cell Viability Assay in HEK293 cells - 40 hour (AID 1224874). Note: nearly all actives have a fitted effect of over 50% in size. Note: potency is the fitted concentration of half-maximal effect. The following applies: RealTime-Glo luminescence; max response: active compounds read low. An outline of the steps: (§5)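 HEK293 cells mixed with RealTime-Glo reagents (NanoLuc plus cell-permeant prosubstrate) at 600 cells/well, preincubated 5 h at 37 C/5% CO2, then given 23 nL compound in DMSO. Nonlytic luminescence from viable cells was read at 0, 8, 16, 24, 32 and 40 h.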

Assay [12] can be described thus: A CellTox Green Cytotoxicity Assay to monitor cytotoxicity in HEK293 cells - 24 hour (AID 1224875). Note: nearly all actives have a fitted effect of over 45% in size. Note: potency is the fitted concentration of half-maximal effect. The procedure, abridged:
as §3

Assay [13] is described as follows: A CellTox Green Cytotoxicity Assay to monitor cytotoxicity in HepG2 cells - 16 hour (AID 1224876). Note: nearly all actives have a fitted effect of over 45% in size. The procedure, abridged:
(§6)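 HepG2 cells were seeded together with the CellTox Green dye at 600 cells/well, left 5 h at 37 C/5% CO2, then given compounds in DMSO. Fluorescence from dye bound to dead-cell DNA was read repeatedly over 40 h of treatment at 37 C.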

Assay [14] is described as follows: qHTS RealTime-Glo MT Cell Viability Assay in HepG2 cells - 32 hour (AID 1224877). Note: nearly all actives have a fitted effect of over 55% in size. Note: potency is the fitted concentration of half-maximal effect. The procedure, abridged:
as §1

A short description of assay [15]: A CellTox Green Cytotoxicity Assay to monitor cytotoxicity in HepG2 cells - 24 hour (AID 1224878). Note: nearly all actives have a fitted effect of over 45% in size. Note: potency is the fitted concentration of half-maximal effect. The procedure, abridged:
as §6

Assay [16] is described as follows: A CellTox Green Cytotoxicity Assay to monitor cytotoxicity in HepG2 cells - 40 hour (AID 1224879). Note: nearly all actives have a fitted effect of over 40% in size. Note: potency is the fitted concentration of half-maximal effect. The procedure, abridged: as §6
A short description of assay [17]: qHTS RealTime-Glo MT Cell Viability Assay in HEK293 cells - 0 hour (AID 1224880). Note: nearly all actives have a fitted effect of over 45% in size. Note: potency is the fitted concentration of half-maximal effect. An outline of the steps: as §5
Assay [18] is described as follows: qHTS assay to identify small molecule antagonists of the estrogen related receptor (ERR) signaling pathway from Tox21 library (AID 1224848). Note: nearly all actives have a fitted effect of over 50% in size. The procedure, abridged:
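Screening used an ERR reporter line supplied by NTP, exposed for 18 h at 37 C to library compounds delivered in DMSO. Signal was luciferase luminescence developed with ONE-Glo at room temperature for 30 min.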

A short description of assay [19]: qHTS assay to identify small molecule agonists of the estrogen related receptor (ERR) signaling pathway from Tox21 library (AID 1224849; calls by dose curve; note: nearly all actives have a fitted effect of over 15% in size). As to conditions: ERR reporter cell line, ONE-Glo luciferase, 18 h; at 92.4 µM (top of the series) unless noted. An outline of the steps: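 ERR reporter cell line (NTP) seeded, rested 6 h at 37 C/5% CO2, then pinned with Tox21 compounds in DMSO. After 18 h at 37 C, ONE-Glo luciferase luminescence was read following 30 min at room temperature.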

A short description of assay [20]: qHTS RealTime-Glo MT Cell Viability Assay in HepG2 cells - 40 hour (AID 1224870). Note: nearly all actives have a fitted effect of over 50% in size. Note: potency is the fitted concentration of half-maximal effect. The procedure, abridged:
as §4

A number with no mark means an inactive call. Inconclusive results are not listed. Activity calls are given as the source filed them. Unless noted, calls come from the whole dose curve; as a rule, active = well fitted curve in the direction sought with a large enough effect in the repeat runs; inconclusive = weak or mixed curves; inactive = no such curve, though single readings can be large; an effect the other way counts as inactive or inconclusive.
% is set by controls: 0 for no effect and ±100 for the full control effect.

Take `CN1C(C(=O)Nc2ccccn2)=C(O)c2sccc2S1(=O)=O`: the Potency entry in assay [1], in [2], in assay [4], in assay [5], in [6] and in [7] was “inactive” each time. The Potency result in assay [8], in [9], in assay [10], in [12], in [13] and in assay [14] was “inactive” throughout. For the same molecule, the Potency result in assay [15], in assay [16] and in assay [17] was “inactive” throughout. For the same molecule, in [3], the call was inactive. In assay [11], the max response is 6.41%.

For `C=COCC(C)C`, the Potency result in assay [1], in assay [2], in assay [4], in [18], in assay [5] and in [7] was “inactive” in each case. Also, the Potency entry in assay [20], in assay [10], in assay [12], in assay [13], in assay [14] and in assay [15] was “inactive” each time. In addition, the Potency entry in [16] and in [17] was “inactive” throughout. Further, the activity change, positive = activation in [19] was -0.119%.

`Cc1ccc(Cl)c(Nc2ccccc2C(=O)O)c1Cl`: the Potency result in assay [1], in [2], in assay [4], in [5], in [6] and in [7] was “inactive” throughout. Also, the Potency result in [20], in [8], in assay [9], in assay [10], in assay [12] and in [13] was “inactive” throughout. The Potency entry in assay [14], in [15], in assay [16] and in [17] was “inactive” each time. Also, the max response in assay [11] is -3%.

As for `CCOC(=O)C1=C(C)NC(C)=C(C(=O)OC)C1c1cccc(Cl)c1Cl` (stereo unspecified), the Potency entry in [1], in [2], in [4], in [7], in [8] and in assay [12] was “inactive” each time. Further, the Potency entry in assay [15] and in assay [16] was “inactive” throughout. In [19], the activity change, positive = activation is -28.7% [at 42.5 µM]. The Potency in assay [10] is 19 µM (active); in [17], 5.35 µM (active).

On to `NC1[C@H]2CN(c3nc4c(cc3F)c(=O)c(C(=O)O)cn4-c3ccc(F)cc3F)C[C@@H]12` (stereo partly specified), for which the Potency result in assay [1], in [2], in assay [4], in assay [18], in [5] and in assay [6] was “inactive” in each case. Moreover, the Potency result in [7], in assay [20], in assay [9], in assay [10], in assay [14] and in assay [15] was “inactive” in each case. For the same molecule, the Potency result in assay [16] and in assay [17] was “inactive” in each case. Further, the activity change, positive = activation in assay [19] was 59.2% [at 42.5 µM] (active). In [11], the max response is -27.4%.

As for `C[C@@H]1CN(CCCn2c3ccccc3c3ccccc32)C[C@H](C)N1`, the Potency is 21.3 µM (active) in [1]; 23.9 µM (active) in assay [20]; 23.9 µM (active) in assay [8]; 26.8 µM (active) in assay [9]; 23.9 µM (active) in [11]; 23.9 µM (active) in [12]. The values for the Potency in assay [14], in assay [15] and in assay [16] were 23.9 µM (active), 26.8 µM (active) and 23.9 µM (active), respectively. For the same molecule, the Potency result in assay [2] is “inactive”. In addition, the result in assay [3] was inactive. The activity change, positive = activation in assay [19] was -72.9% [at 42.5 µM].

Turning to `C1C[C@@H]2[C@H]3CC[C@H](C3)[C@@H]2C1`, the Potency result in assay [1], in assay [2], in [4], in assay [5], in [6] and in [7] was “inactive” throughout. Besides, the Potency entry in assay [20], in assay [9], in assay [10], in assay [12], in [13] and in [14] was “inactive” each time. Further, the Potency entry in [15], in [16] and in assay [17] was “inactive” each time. Besides, the molecule was classed as inactive in [3]. For the same molecule, in [11], the max response is -10.1%.

As for `CC1(C)O[C@@H]2C[C@H]3[C@@H]4C[C@H](F)C5=CC(=O)C=C[C@]5(C)[C@H]4[C@@H](O)C[C@]3(C)[C@]2(C(=O)CO)O1`, the Potency result in assay [1], in [2], in assay [4], in [5], in assay [6] and in assay [7] was “inactive” each time. For the same molecule, the Potency entry in assay [8], in [9], in assay [10], in [12], in [13] and in [14] was “inactive” in each case. Moreover, the Potency result in assay [15] and in [16] was “inactive” each time. Besides, the outcome in [3] was inactive. Besides, in [11], the max response is -1.56%.

(Values after PubChem BioAssay (Tox21).)
